The list is not random: actives were taken first. Their share in the collection is about 19%.
Cycloheximide cs – affects cycloheximide protein synthesis inhibition readout, counter-screen; cell reporter, cycloheximide protein synthesis inhibition counterscreen; max response, %; hit rate 12% among 300,000; in the data active = max response mostly above about 13%, no sharp cut-off; inactive = mostly below about 14%; also: read at 38.3 µM for the half of the compounds with a filed dose
Pf growth 96h – P. falciparum growth inhibition at 96 hours. hit rate 6.9% among 320,000. Potency, µM (series often up to 28.7 µM), hits mostly inhibitors. AID 504834. P. falciparum luciferase reporter growth, 96 h
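Cell-based qHTS: luciferase-tagged P. falciparum in erythrocytes (2% hematocrit, 0.05% parasitemia final) incubated with compounds for 96 hours, 37 C, 5% CO2; luciferase detection reagent then added and luminescence measured.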
SARS PLpro yeast – inhibitors of SARS-CoV papain-like protease in yeast | S. cerevisiae expressing SARS-CoV PLpro, growth rescue | Potency, µM (doses to about 32.9 µM), usual class: activators | hit rate 0.19% among 330,000; calls by dose curve; also: nearly all actives have a fitted effect of over 55% in size
AMA1 RON2 block – inhibitors of Plasmodium falciparum AMA1-RON2 interaction. AlphaScreen AMA1-biotinylated RON2 peptide binding. Potency, µM (doses to about 58.2 µM), most hits filed as inhibitors. hit rate 0.2% among 360,000. AID 720542; also: nearly all actives have a fitted effect of over 45% in size
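AMA1 (3D7) with his tag at 25 nM final met compounds first, then biotinylated RON2 peptide at 25 nM; detection used donor plus acceptor beads, 10 µg/mL apiece, read by AlphaScreen after 30 min at room temperature.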
Shiga inhibitor – Shiga toxin inhibition. Vero cells, Shiga toxin protein synthesis inhibition reporter. hit rate 9.2% among 290,000. inhibition, % at 38.7 µM. AID 2315; in the data active = inhibition mostly above about 28%, no sharp cut-off; inactive = mostly below about 43%
Pf growth 48h – P. falciparum growth inhibition at 48 hours (one generation); AID 504832; hit rate 5.9% among 310,000; Potency, µM (series often up to 28.7 µM), usual class: inhibitors; P. falciparum luciferase growth in erythrocytes, 48 h
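A one-generation exposure of luciferase-tagged malaria parasites in RPMI 1640/Albumax erythrocyte culture, 37 C and 5% CO2. Inhibition is inferred from decreased luminescence after adding detection reagent.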
Hits are given with their value; i = inactive; ? = inconclusive; nt = not tested or not shown; + = active, no number; [ ] = remark or other dose. Unless noted, calls follow the shape of the dose curve; as a rule, active = well fitted curve in the direction sought with a large enough effect; inconclusive = small, poorly fitted or top-dose-only effect, or another doubt; inactive = no such curve, though single readings can be large; an effect the other way counts as inactive or inconclusive.

SMILES | Cycloheximide cs | Pf growth 96h | SARS PLpro yeast | AMA1 RON2 block | Shiga inhibitor | Pf growth 48h
O=C(CSc1nc2cc(C(F)(F)F)ccc2n1Cc1ccccc1)NC1CCS(=O)(=O)C1 (centres undefined) | i | 11.7µM | i | i[2.32 µM] | i | ?
COCCn1c(SCC(=O)N2CCCC2)nnc1C(C)C | i | 5.22µM | i | i | i | i
CCOC(=O)O[C@@H](C)OC(=O)[C@@H]1N2C(=O)[C@@H](NC(=O)[C@@H](N)c3ccccc3)[C@H]2SC1(C)C | nt | i | nt | nt | nt | i
O=C1C(c2ccccc2)C(c2ccccc2)NC(c2ccccc2)C1c1ccccc1 (centres undefined) | i | i | i | i | i | 1.85µM
C/C(=N\Nc1cccc(C(F)(F)F)c1)c1ccc(O)cc1 | i | i | i | i | 50.5 | i
Nc1cc2c3ccccc3ccc2c2ccccc12 | nt | nt | nt | i | nt | nt
Cc1ccc(C(=O)c2sc3nc4c(cc3c2N)CCC4)cc1 | 47 | ? | i | i[2.32 µM] | + | i
O=C(/C=C/c1ccc(-c2ccccc2[N+](=O)[O-])o1)c1ccc(F)cc1 | 43 | i | i | ? | 64 | i
Cc1ccc(C(=O)Nc2cccc(C(=O)N3CCN(C)CC3)c2)cc1 | 30.5 | i | i | i | 70.8 | i
CNc1nc2c(N)ncnc2n1[C@@H]1O[C@@H]2COP(=O)(O)O[C@H]2[C@H]1O | i | nt | nt | nt | i | nt
CCN(CC)S(=O)(=O)c1ccc(C)c(C(=O)Oc2cccc(-c3cnc4ccccc4n3)c2)c1 | i | i | i | i | i | i
CC(Sc1nn(-c2ccccc2)c(=S)s1)C(=O)NCC1CCCO1 (centres undefined) | nt | 13µM | nt | i | nt | 9.3µM
COc1cccc(CN(C)C(=O)c2ccc(N3CCCC3)c([N+](=O)[O-])c2)c1 | i | 13µM | i | i | i | i
O=C(Cc1cccc(NC(=O)C2CCCN(C(=O)C3CCCCC3)C2)c1)Nc1cccc(C(=O)N2CCCCC2)c1 (centres undefined) | nt | nt | nt | i | nt | nt
O=C(N/N=C/c1ccco1)c1cc(C2CC2)[nH]n1 | 35.2 | i | i | i | 117.8 | i
COc1cc(OC)cc(C(=O)N[C@H](C(=O)Nc2nc(-c3ccc(OC)c(OC)c3)cs2)C(C)C)c1 | i | 10.4µM | i | i | i | 13.1µM
CCCCN1CCc2c1nc1ccc(Br)cc1c2N | i | 1.65µM | i | i | i | nt
Cc1ccc(Nc2nc3c(c(=O)[nH]c(=O)n3C)n2Cc2ccc(F)cc2)cc1 | 13 | i | i | i | 26 | ?
O=C(COC(=O)C1CCCCC1)Nc1ccc(S(=O)(=O)N2CCOCC2)cc1 | i | i | i | i | i | i
CCCn1c(NC(=O)c2ccc([N+](=O)[O-])o2)nc2ccccc21 | nt | ? | i | i | nt | ?
O=C(COC(=O)c1cnccn1)c1ccc2ccccc2c1 | i | nt | i | i | i | i
O=C(CSc1ccc(Cl)cc1)NNC(=O)c1ccco1 | i | 14.7µM | i | i | i | i
O=C1COc2ccc(S(=O)(=O)Nc3cccc(Cl)c3)cc2N1 | i | i | i | i | i | i
Cc1cc(C)n(-c2nc(SCC(=O)O)c3c4c(sc3n2)COC(C)(C)C4)n1 | i | ? | i | i | i | ?
Cc1ccc(-n2nnnc2CCl)cc1 | i | i | i | i | i | i
SMILES | Cycloheximide cs | Pf growth 96h | SARS PLpro yeast | AMA1 RON2 block | Shiga inhibitor | Pf growth 48h
COc1ccc(NC(=O)c2csc3c2CCCCC3)c(OC)c1 | 16 | i | i | i | i | i
Cc1ccc(OCC(=O)Nc2cccc3ccccc23)c([N+](=O)[O-])n1 | nt | nt | i | i | nt | nt
O=C1CN(Cc2ccccc2)C(=NCc2ccco2)S1 | i | i | i | i | i | 1.9µM
COc1cccc(Nc2ncnc3ccc(Br)cc23)c1 | nt | nt | nt | i | nt | nt
COc1cccc(NC(=O)CN2C(=O)NC(C)(CCC(C)C)C2=O)c1 (centres undefined) | i | i | i | i | i | 10µM
CCC1(c2ccc(F)cc2)NC(=O)N(CC(=O)c2cc(C)n(C3CC3)c2C)C1=O (centres undefined) | nt | ? | i | i | nt | 15µM
C[C@@H]1CN([C@H](C)CO)C(=O)CCCn2nncc2CO[C@H]1CN(C)C(=O)C1CCCCC1 | nt | nt | nt | i | nt | nt
CC(=O)c1sc2nsc(SCCN3CCCCC3)c2c1N | 29 | ? | i | i | i | ?
CCC(C)c1ccc(NC(=O)Nc2cccnc2)cc1 (centres undefined) | 79.6 | i | i | i | 76.4 | ?
N=C(CC1CC(=O)NC(=O)C1)C1=C(O)CCCC1=O | i | i | ? | i | i | i
C#CCOCCOCCOCCNc1nc(N2CCN(C(=O)CCCCCCCCCCNC(=O)[C@@H](CCSC)n3cc(CCO)nn3)CC2)nc(N2CCN(C(=O)CCCCCCCCCCNC(=O)[C@H]([C@@H](C)CC)n3cc(CCCCN=C(N)N)nn3)CC2)n1 | nt | 0.41µM | i | ? | nt | 1.7µM
COCCNc1ncnc2c1cnn2-c1ccc(Cl)cc1 | 43 | nt | i | i | 73 | nt
COc1cccc(/C=C2\CCc3ccccc3C2=O)c1 | 44 | i | i | i | 60 | i
COc1ccccc1C(=O)COC(=O)/C=C/c1ccccc1 | 53.3 | i | i | i | 99.6 | i
Cc1cc(F)ccc1C(O)c1ncc(-c2ccc3ccccc3c2)[nH]1 (centres undefined) | nt | nt | nt | i | nt | nt
COc1ccc(NC(=O)Nc2ccc(Br)cn2)cc1 | i | i | i | i | 77.4 | i
Cc1cc(C(=O)NN)n[nH]1 | 20.1 | i | i | i | 60.9 | i
Cc1cc(C(=O)CSc2nnnn2-c2ccc(Cl)cc2)c(C)n1CC1CCCO1 (centres undefined) | i | i | i | i | i | i
CCOc1ncccc1-c1nc(-c2cccs2)no1 | 50 | i | i | i | 60 | nt
O=C(/C=C/c1c(F)cccc1Cl)Nc1ccncc1 | 61.5 | i | i | i[11.6 µM] | 95.5 | i
CC(=O)c1c(C)nn(C(=O)c2cccs2)c1C | i | i | i | i | i | nt
C[C@H]1CN([C@@H](C)CO)C(=O)CCCn2cc(nn2)CO[C@@H]1CN(C)C(=O)Nc1ccc2c(c1)OCO2 | nt | nt | nt | i | nt | nt
COC1CCCN(C(=O)c2ccc3nc(Cc4cccc(Cl)c4)oc3c2)C1 (centres undefined) | i | ? | i | i | 49 | i
COc1ccc(-c2csc(C(C)(O)c3cccc(F)c3)n2)cc1 (centres undefined) | nt | nt | nt | i | nt | nt
CCCCC[C@@H](/C=C/C1C(=O)C=C[C@H]1C/C=C\CCCC(=O)O)OC(C)=O (some centres undefined) | nt | nt | nt | i | nt | nt
COc1ccc(Oc2nccc(-c3ccc(F)cc3)c2C#N)cc1 | i | ? | i | i | i | i
CC=CC1=C(C(=O)O)N2C(=O)[C@H](NC(=O)[C@H](N)c3ccc(O)cc3)[C@@H]2SC1 | i | ? | nt | nt | i | i
Cc1cc(-c2nnc3n2N=C(c2ccc(-c4ccccc4)cc2)CS3)n[nH]1 | i | ? | i | i | i | 10µM
CCOC(=O)CC(=O)CSc1nc2c(C)c(C)ccc2cc1C | i | i | i | i | i | nt

Screening results deposited in PubChem by National Center for Advancing Translational Sciences (NCATS).
